# Laboratory results: ChEMBL document CHEMBL3988442, “University of Dundee, Small-Polar-MMV Screening Library” (2021)
# About 13,000 (27%) of roughly 48,000 compounds showed an effect of 50% or more. The list shows a part of the results.
# System: Wolbachia pipientis
# Experiment: Anti-Wolbachia Cell-Based Screen
# Format: functional
# Parameters: scale not given: in the data most compounds retested in dose-response had high values
# Conditions: 5 µM
row,SMILES,Percent Effect [%]
1,Cc1cc(-c2nn(C)c(Cl)c2CN2CCOCC2CC(=O)O)no1 (stereo unspecified),1.04
2,O=C(NCCc1cccs1)[C@]12COC[C@H]1CN(c1ncccn1)C2.O=C(O)C(F)(F)F,-26.22
3,CCNc1cc2c(nn1)CCN(C(=O)CCc1c(C)noc1C)C2,85.75
4,COCc1nc(N(C)C)ncc1C(=O)NC(C)C,11.32
5,Cc1nc(CN2CCCC(N(C)Cc3nc(C)c(C)o3)C2)no1 (stereo unspecified),-3.907
6,CCN(CC)S(=O)(=O)N1CCC(c2c(C(N)=O)sc3ccccc23)C1 (stereo unspecified),158.5
7,CNc1cc(C(=O)NCCC2=CSC3=NCCCN23)ccn1,99.62
8,CCc1nc(NCC(=O)N2CCOCC2)c2c(n1)c(C)nn2CC,7.048
9,O=C(c1cc2c(s1)CCCCC2)N1CCC(c2ncc[nH]2)CC1,88.07
10,COc1ccc(C2SC(C)=Nc3c2c(=O)[nH]n3C2CCCCC2)cc1O (stereo unspecified),9.619
11,CC(C)(C)OCCN1CCCC1c1nc(Cc2ccc(F)cc2)no1 (stereo unspecified),28.24
12,N#CCCN(Cc1ccccn1)C(=O)Nc1cccc(F)c1,3.903
13,Cc1csc(CN2CCC[C@]3(C[C@H](OCC4CC4)CO3)C2)n1,94.91
14,Cn1cnc2c1C(COCC1CCOCC1)CN(C(=O)c1ccco1)C2.O=C(O)C(F)(F)F (stereo unspecified),-6.702
15,CC(CNC(=O)CCCc1ccccn1)c1ccsc1 (stereo unspecified),1.971
16,COC(=O)[C@@H](NC(=O)c1coc(COc2cccc(F)c2)n1)C(C)C,-6.139
17,COc1ncccc1CNCc1c(C(C)C)nn(C)c1N(C)C,7.273
18,CCOc1nnc(CN2CCC(c3nc4ccccc4[nH]3)CC2)s1,-10.51
19,COc1ccc(C2(NC(=O)CCn3cncn3)CCCCC2)cc1,-6.832
20,Cc1sc(Br)cc1S(=O)(=O)NCCCN.Cl,-10.31
21,c1cc(CN2CCCC3(CCN(CC4CCCO4)CC3)C2)n[nH]1 (stereo unspecified),86.72
22,CCCNC(=O)CNc1ccc2c(c1)N(C(=O)OC(C)(C)C)CCC2,-19.09
23,COc1ccc(-c2n[nH]c(C)c2CC(=O)NCC2CCOCC2)cc1,94.98
24,COc1ncc(C2(O)CCN(Cc3ccccc3O)CC2)c(OC)n1,-6.313
25,CN1CC[C@H]2CN(C(=O)c3ccc4sc5c(c4c3)CCNC5=O)C[C@H]21,3.711
26,CC1CCCN(Cc2coc(-c3cccc(F)c3)n2)C1 (stereo unspecified),-1.096

row,SMILES,Percent Effect [%]
1,CC(=O)N1CCN(C(=O)c2snnc2C)[C@H]2CS(=O)(=O)C[C@H]21,-13.7
2,COc1ccccc1NC(=O)c1ccc(C)n1C,99.48
3,Cc1noc(CN(Cc2ccc3c(c2)OCO3)C2CCCC2)n1,3.676
4,CC(C)N1CCC(c2cnc(-c3cncnc3)cn2)CC1,77.04
5,CCc1ccc(S(=O)(=O)N2CC3(COC(C)(C)OC3)C2)s1,-8.267
6,Cc1cccc(C(=O)N2CCCN(CCc3scnc3C)CC2)c1,-3.968
7,Cc1ccc2c(c1)C(N(C)C)CC21CCN(CCO)CC1.O=C(O)C(F)(F)F.O=C(O)C(F)(F)F (stereo unspecified),1.059
8,O=C(O)c1ccc(N2CCC(Oc3cccc(F)c3)CC2)nc1,7.42
9,CC(C)Nc1ncnc2c1CCN(C(=O)NCc1cccc(F)c1)CC2,86.35
10,Cc1cnccc1CN1C[C@@H](O)[C@H](Oc2cccc(F)c2)C1,-1.659
11,COc1cccc(CCCn2cnnc2[S+](C)[O-])c1 (stereo unspecified),5.279
12,O=C(c1ccc2c(c1)CCCC2)N1CCCC(n2cncn2)C1 (stereo unspecified),100.2
13,CCOC(=O)NC(CNC(=O)c1ncccn1)CC(C)C (stereo unspecified),3.45
14,Cc1noc(C)c1S(=O)(=O)N(CC(N)=O)CC(C)C,2.709
15,CC(C)OCCSCc1nnc(-c2cccc(F)c2)o1,-1.35
16,O=C(NCC1(O)CCSC1)c1ccn(-c2ccccc2F)n1 (stereo unspecified),-10.8
17,N#Cc1ccc(CNCC2CCN(CCO)CC2)cc1,-8.382
18,CNC(=O)CN1CC[C@H]2CN(C(=O)c3ccoc3)C[C@H]2C1.O=C(O)C(F)(F)F,90.52
19,O=C(c1ccc2nncn2c1)N1CCSC2(CCCCC2)C1,-6.872
20,CC(C)(C)NS(=O)(=O)c1cc(NC(=O)C2CC2)ccc1F,-6.714
21,c1ccc(Cc2nnc([C@H]3CCN(C4CCCCC4)C3)o2)cc1,3.661
22,CC(=O)N1CCC(c2noc(C3CCC(=O)N3)n2)CC1 (stereo unspecified),120.5
23,Cc1nn(C)c(C)c1CN1CCCC1c1nccc(CN(C)C)n1 (stereo unspecified),96.16
24,C[C@H]1CCCCN1CCCNc1nccc(-c2c[nH][nH]c2=O)n1,112
25,CN(CC1=CCCN(CCc2ccccn2)C1)C(=O)c1ccco1,0.7414
26,COc1ccc(C(C)NCCc2ccc(NC(C)=O)cc2)c(OC)c1 (stereo unspecified),110.9

row,SMILES,Percent Effect [%]
1,Cc1ncc(CN2CCCC2c2ccc(C(=O)NCc3ccoc3)s2)s1 (stereo unspecified),9.292
2,CC(C)N1CCC(Cc2cnc(-c3cccc(C(=O)O)c3)cn2)C1 (stereo unspecified),-8.094
3,Cc1ccccc1CCCN1C(=O)CC2(CCSC2)C1=O (stereo unspecified),0.3605
4,CCn1c(C2CCCN(Cc3ccc(OC)c(C)c3C)C2)nn(C)c1=O (stereo unspecified),24.51
5,Cc1occc1C(=O)N1Cc2nccn2CC(CN2CCCC2)C1.O=C(O)C(F)(F)F (stereo unspecified),-14.64
6,Cc1nc2cc(F)cc(C(=O)N3CCN(CCO)CC3)c2nc1C,-10.5
7,c1ccc(O[C@H]2COCCN(Cc3cccc4c3OCO4)C2)cc1,-7.306
8,c1cc(C[C@H]2[C@H](N3CCOCC3)CCN2Cc2ccoc2)ccn1,0.9808
9,Cc1cccc(C(=O)Nc2cccc3c2CCCC3)n1,-12.03
10,Cl.O=C1C(NCc2ccc3c(c2)CCO3)CCN1Cc1ccccc1 (stereo unspecified),-4.636
11,CN1C(=O)CC(C(=O)O)C12CCN(Cc1ccc(F)c(Cl)c1)CC2 (stereo unspecified),19.25
12,CN(C)S(=O)(=O)c1ccc(CN2CCCC2c2ccc[nH]2)o1 (stereo unspecified),-2.919
13,O=C(NCc1ccc(F)cc1)NCC(O)(c1ccco1)C1CC1 (stereo unspecified),-0.2956
14,CC(C)(C)c1n[nH]c(C2CN(C(=O)c3cnc[nH]3)CCO2)n1 (stereo unspecified),97.58
15,CCSc1ncc(CN2CCN(c3ccc(C#N)cc3)C(=O)C2)cn1,-0.09513
16,Cc1noc(C)c1C1CCCN1C(=O)CN1CC2(CCNCC2)OC1=O (stereo unspecified),-18.41
17,CC1CCN(CC(O)CNc2ccc(Cl)cn2)CC1 (stereo unspecified),15.58
18,COCCN1CCc2nc(SCc3ccc(F)cc3)[nH]c(=O)c2C1,106
19,CCC(C)(C)NC(=O)CN(Cc1cccc(O)c1)C1CCC(O)CC1 (stereo unspecified),-0.7077
20,COCC(c1cccc(C(F)(F)F)c1)N(C)C(=O)c1cc(C)n[nH]1 (stereo unspecified),-9.299
21,CCOCCCn1c(NC(=O)c2scnc2C)nc2ccccc21,25.92
22,COC(=O)CCCn1ccnc1C(C)c1ccccc1 (stereo unspecified),30.01
23,CCNC(=O)C(C)(C)NC(=O)NCc1cccc(Br)c1,5.794
24,Cc1cc(CN2Cc3ccccc3CC2c2nnc(C)o2)on1 (stereo unspecified),1.784
25,COC[C@@]12CC[C@@H](N3CCOCC3)C[C@H]1CCN(c1cnccn1)C2,11.4
26,CCCS(=O)(=O)N1C[C@@H](Oc2ncccc2F)[C@H]2OCCC[C@H]21.O=C(O)C(F)(F)F,117.2

row,SMILES,Percent Effect [%]
1,O=C(c1ccccc1)N1C[C@@H]2CC[C@H](C1)N(C(=O)CN1CCOCC1)C2,-9.595
2,Cc1ncc(CO)c(CN2CCCC2c2nc3c(C)cccc3[nH]2)c1O (stereo unspecified),7.788
3,COCCOc1ncccc1NCc1nc2ccccc2n1C,92.25
4,OCCN1CCN(CC(O)c2cc(Cl)ccc2Cl)CC1 (stereo unspecified),-2.66
5,CCCc1nnc(N2CCC(C3CCN(C)CC3)CC2)o1,-0.3277
6,CCN1CCN(CC(O)c2ccc(Br)cc2)CC1 (stereo unspecified),16.45
7,CCc1csc(CNC(=O)C(CC)n2cccn2)n1 (stereo unspecified),-1.307
8,COCC(=O)N1CCc2ccc(=O)n(CC3CC3)c2CC1,104.1
9,Cc1cc(C)c2cc(CNC3CCCCC3)c3nn(C)c(=O)n3c2c1,108.3
10,COc1cc(C(=O)N2Cc3cnc(C(C)(C)C)nc3C2)ccn1,-33.89
11,CNC(=O)c1c(C)cccc1NCc1noc(C2CC2)n1,-16.59
12,CCC1=N[C@@]2(CC[C@@H]3CN(S(=O)(=O)CC(C)C)C[C@@H]32)C(=O)N1CC1CC1,6.599
13,Cc1cccc(C(=O)N2CCc3ncnc(C4CCOC4)c3CC2)n1.O=C(O)C(F)(F)F (stereo unspecified),-11.48
14,CCCc1cnc(C)nc1N1CCC(F)(F)CC1,-3.547
15,COc1c(C2CCCN2C(=O)c2ccc(C#N)cc2)c(C)nn1C (stereo unspecified),98.09
16,CCOCC(=O)N1CSCC1C(=O)N(C)Cc1ccco1 (stereo unspecified),113.6
17,CN(C)CCN(C)C(=O)c1cnc2c(c1)nc(-c1ccccc1Cl)n2C,-6.044
18,CNC(=O)C(C)(C)NC(=O)c1cc(OCC2CCC2)cc(C(=O)OC)c1,-3.572
19,CCOc1ncccc1CNc1cc(COC)ncn1,-5.284
20,O=C(Nc1ccccc1OC(F)F)C1=NN(c2ccccc2)C(=O)CN1,6.158
21,O=C(CC1CCCO1)N1CCCN(c2cccnn2)CC1 (stereo unspecified),79.43
22,O=C(C1CCCC1)N1C[C@@H]2CCN(c3cnccn3)C[C@@H]2C1.O=C(O)C(F)(F)F,80.73
23,CC(=O)N(C)c1nc(CN2CCOC(Cn3cc(C)cn3)C2)cs1 (stereo unspecified),-3.323
